In PubChem BioAssay AID2061322 (National Center for Advancing Translational Sciences (NCATS), 2025):
Records with an inconclusive call do not appear. Activity calls are given as the source filed them. Calls follow the shape of the dose curve; as a rule, active = well fitted inhibition curve with a large enough effect; inconclusive = small, poorly fitted or top-dose-only effect; inactive = flat fitted curve, though single readings scatter.

assay: Identification of antibody-drug conjugate (ADC) payloads which are substrates of ATP-binding cassette drug efflux transporters: ABCG2-HEK293-R5 cell line with Ko143; conditions: ABCG2-HEK293-R5 with Ko143, CellTiter-Glo viability, 48 h
Excerpt: Antibody-drug conjugates (ADCs) feature an antibody recognizing a specific protein joined to a potent toxic payload. Numerous antibody-drug conjugates have received FDA approval; however, clinical resistance arises. Resistance mechanisms include decreased expression or mutation of the antibody target, impaired payload release, or increased expression of ATP-binding cassette (ABC) efflux transporters associated with multidrug resistance. We therefore sought to characterize the interaction of ABC multidrug transporters with ADC payloads. We performed a high-throughput screen with 27 common ADC payloads using cells lines expressing ABC transporters P-glycoprotein (P-gp, encoded by ABCB1) or ABCG2 (encoded by ABCG2). Confirmatory assays were also performed using cells transfected to express P-gp, ABCG2, or MRP1 (encoded by ABCC1). Several commonly used ADC payloads were substrates of P-gp, including calicheamicin gamma1, monomethyl auristatin E, DM1, and DM4. All the pyrrolobenzodiazepines tested - SJG136, SGD-1882, SG2057, and SG3199 - were substrates of P-gp, ABCG2, and MRP1. […] These findings highlight the risk of transporter-mediated resistance with certain ADC payloads and underscore the importance of selecting payloads that evade ABC transporter recognition in future ADC development.
HEK-293 cells were transfected with empty vector (pcDNA) or vector containing the human ABCB1 (MDR-19), ABCG2 (R-5), or ABCC1 gene (MRP1) and were maintained in EMEM with 2 mg/mL G418 added to maintain transporter expression. The HeLa derivative KB-3-1 and the P-gp overexpressing KB-8-5-11 subline were maintained in DMEM; KB-8-5-11 additionally received 100 ng/mL colchicine. H460 parental cells were obtained from the Division of Cancer Treatment and Diagnosis Tumor Repository, National Cancer Institute at Frederick, MD and were cultured in RPMI. The ABCG2 expressing subline H460 MX20 was generated by selecting H460 cells in 20 nM mitoxantrone. Media in all cases was supplemented with 10% FBS and 1% penicillin-streptomycin. We explored 27 common ADC payloads, in two orthogonal, paired cell line sets-a drug selected and transfected set for each transporter--to identify substrates of the ABC transporters P-gp and ABCG2. Compounds were sourced from Levena Biopharma (San Diego, CA), Selleck Chem (Houston, TX), ChemieTek (Indianapolis, IN), or Microsource Discovery Systems (Gaylordsville, CT). Screening was performed as previously described. Briefly, cells were plated at a density of 500 cells/well in 1536 well plates with compounds added using a 1536-head pin tool (Kalypsys, San Diego CA). Cells were incubated with cytotoxic drugs and processed with CellTiter Glo reagent (Promega, Madison, WI) to determine viability after 48 hours. P-gp substrates were identified by comparing compound activity between paired sets of low-expressing (sensitive) and over-expressing (resistant) cell lines.

Row | SMILES | Potency
1 | CCN[C@H]1CO[C@@H](O[C@H]2[C@H](O[C@H]3C#C/C=C\C#C[C@]4(O)CC(=O)C(NC(=O)OC)=C3/C4=C\CSSSC)O[C@H](C)[C@@H](NO[C@H]3C[C@H](O)[C@H](SC(=O)c4c(C)c(I)c(O[C@@H]5O[C@@H](C)[C@H](O)[C@@H](OC)[C@H]5O)c(OC)c4OC)[C@@H](C)O3)[C@@H]2O)C[C@@H]1OC | 3 nM (active)
2 | CN(C)CCOc1ccc2[nH]c(C(=O)N3C[C@@H](CCl)c4c3cc(O)c3ccccc43)cc2c1 | 1.9 nM (active)
3 | CCN(C(C)=O)[C@H]1CO[C@@H](O[C@H]2[C@H](O[C@H]3C#C/C=C\C#C[C@]4(O)CC(=O)C(NC(=O)OC)=C3/C4=C\CSSSC)O[C@H](C)[C@@H](NO[C@H]3C[C@H](O)[C@H](SC(=O)c4c(C)c(I)c(O[C@@H]5O[C@@H](C)[C@H](O)[C@@H](OC)[C@H]5O)c(OC)c4OC)[C@@H](C)O3)[C@@H]2O)C[C@@H]1OC | 33.6 nM (active)
4 | COC(=O)c1cc2c3c(cc(O)c2[nH]1)N(C(=O)c1cc2cc(OC)c(OC)c(OC)c2[nH]1)CC3CCl (stereo not given) | 4.2 nM (active)
5 | CC(C)(C)OC(=O)Nc1ccc2[nH]c(C(=O)N3C[C@@H](CCl)c4c3cc(O)c3ccccc43)cc2c1 | 30 nM (active)
